ChEMBL document CHEMBL1157539, “Thousands of chemical starting points for antimalarial lead identification” (Nature, 2010)

Test system: HepG2
Assay: GSK_TCMDC: Percent inhibition of human HepG2 cell line. Test compounds present at 10uM.
Assay type: functional

Structure (SMILES) | Inhibition [%]
CCn1c(-c2nc(-c3ccc4c(c3)OCO4)cnc2N)nc2cnccc21 | 94
Cc1cc(Nc2ccc(C)c(C)c2)n2nc(C)nc2n1 | 10
CCN(CC)CCN(Cc1ccc(-c2ccc(C(F)(F)F)cc2)cc1)C(=O)c1c[nH]c2ccc(Br)cc12 | 80
COc1cc(O)c2c(=O)c(OC)c(-c3cccc(Cl)c3OCC(=O)O)oc2c1OC | 0
COc1c(C2CCN(CCCCNC(=O)c3cc(-c4ccc(Cl)cc4)[nH]c3C)CC2)ccc2c1CCCC2 | 53
CN1CCN(c2ccnc3ccc(NC(=O)Nc4ccc(Cl)c(Cl)c4)cc23)CC1 | 0
O=C(NCc1ccc(C(=O)NCc2cccc3ccccc23)cc1)c1ccc(O)c(-c2ccc(Cl)c(Cl)c2)c1 | 0
CCc1cn2c3c(cc(C(=O)N[C@@H](Cc4ccccc4)[C@H](O)CNC4CCOCC4)cc13)N(C)S(=O)(=O)C2.O=CO | 13
COc1ccc2ncc(Cl)c([C@@H](O)CN3CCC(NCc4cc5c(cn4)OCCO5)CC3)c2c1.Cl | 8
O=C(Nc1ccccc1O)c1ccc(Oc2cccc(C(=O)Nc3ccccc3O)c2)cc1 | 33
N#Cc1ccc(CN2CCCN(Cc3cccc(NC(=O)c4cc5ccccc5s4)c3)CC2)cc1.O=C(O)C(F)(F)F | 31
CN(C)CCNc1ncnc2c1[nH]c1ccc(Cl)cc12 | 7
CCCCCCCN1CCC(NC(=O)Nc2ccnc3ccc(OC)cc23)C(CO)C1.O=C(O)C(=O)O (centres undefined) | 23
CC1=C(C(=O)Nc2ccccc2)C(c2ccc([N+](=O)[O-])cc2)n2ncc(C(=O)Nc3ccccc3)c2N1 (centres undefined) | 9
